This is a sample that favours compounds with a hit; in the whole collection about 2.8% have one here.
PTHR1 ag = activates the human parathyroid hormone receptor PTHR1; AID 743266; Potency, µM (series often up to 115 µM), hits mostly activators; HEK293 GP2 PTHR1 cells, GloSensor cAMP luminescence, 1 h; 410,000 compounds, 0.075% hits; Q03431; also: nearly all actives have a fitted effect of over 55% in size
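HEK-293-derived GP2 cells expressing PTHR1 and a GloSensor cAMP reporter, 3,000/well, plated overnight, given luciferin plus IBMX (each 0.5 mM as added) for 1 h at 37 °C, then compound for 1 h at 37 °C. Luminescence was read after 15 min at room temperature.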
DRD3 antagonist = antagonists of human D3 dopamine receptor. P35462. D3R cells, DiscoveRx beta-arrestin luminescence, antagonist mode; stronger effect = lower value. max response, negative = inhibition, %. 360,000 compounds, 2.5% hits. AID 652054; in the data active = max response below about -50%; inconclusive = no clear call, values can overlap the other calls
Target sequence (P35462 whole entry, looked up): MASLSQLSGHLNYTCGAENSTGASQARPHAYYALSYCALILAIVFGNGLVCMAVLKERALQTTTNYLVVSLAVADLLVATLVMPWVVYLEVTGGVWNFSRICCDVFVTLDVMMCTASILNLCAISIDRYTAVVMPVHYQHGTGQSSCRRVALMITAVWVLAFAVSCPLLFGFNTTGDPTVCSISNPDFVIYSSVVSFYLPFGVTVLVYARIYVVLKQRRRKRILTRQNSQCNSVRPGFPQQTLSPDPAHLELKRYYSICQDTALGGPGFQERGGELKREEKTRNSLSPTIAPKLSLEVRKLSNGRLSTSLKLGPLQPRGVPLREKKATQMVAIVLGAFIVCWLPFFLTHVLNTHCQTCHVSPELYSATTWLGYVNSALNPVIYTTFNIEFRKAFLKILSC
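Cells plated overnight at 1500 cells/well, then exposed to library compounds with dopamine controls for 90 minutes at 37 degrees C. DiscoveRx reagent added for 30–60 minutes at room temperature; luminescence read, quantitative HTS format.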
DRD3 agonist = activates the human D3 dopamine receptor | D3R DiscoveRx beta-arrestin cells, luminescence, 90 min | max activation, % | 410,000 compounds, 0.58% hits | AID 652048; in the data active = max activation above about 30%
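Cells at 1500/well, incubated overnight, then treated with pinned compounds (dopamine as control) for 90 min at 37 degrees C. DiscoveRx reagent added for 30 - 60 minutes at room temperature; luminescence read.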
a7 integrin act = activators of alpha7 integrin expression for muscular dystrophy | alpha7betagal myoblasts, beta-gal FDG fluorescence, 48 h | Potency, µM (doses to about 38.3 µM), most hits filed as activators | 350,000 compounds, 0.064% hits; also: nearly all actives have a fitted effect of over 60% in size
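alpha7betagal+/- myoblasts (passage 13, 250/well) treated 48 h at 37C with compounds at 1:260 dilution of DMSO stock. Lysed, then beta-galactosidase activity read as FDG fluorescence (ex 480/em 540) after 30 min, with pre-read for autofluorescence.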
MBNL1-CUG inh = blocks human MBNL1 binding to CUG repeat RNA; Q9NR56; TR-FRET MBNL1-His/biotin-(CUG)12 binding, 665/545 ratio; Potency, µM (top dose mostly 57.5 µM), actives largely listed as inhibitors; 280,000 compounds, 0.036% hits; AID 2675; active = well fitted inhibition curve with a large enough effect in the signal ratio, with a control signal flat, not every such curve was filed as active; inconclusive = small, poorly fitted or top-dose-only effect, or effect the other way, or a change in a side signal; inactive = no such curve, though single readings can be large or run the other way; the % refers to the signal ratio
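Compounds (final 92 nM to 58 uM) are added to His-tagged MBNL1 and biotin-(CUG)12, then terbium anti-His antibody and streptavidin-XL665 (5 nM final). After 60 min at room temperature, the 665/545 nm ratio is read.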
CBFb-RUNX1 inh = blocks binding between human CBF-beta and RUNX1. Potency, µM (titrated, usually from 59.8 µM), usual class: inhibitors. AlphaScreen CBFb-His/RUNX1-biotin binding, biochemical. 230,000 tested, under 10 active. Q01196+Q13951
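Room-temperature protein-protein interaction test with 30 nM each of His-tagged CBF-beta and biotinylated RUNX1, 15 min with compound, then 90 min with nickel plus streptavidin beads. Signal read in AlphaScreen mode.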
Hits are given with their value; n = inactive; u = inconclusive; x = not tested or not shown; ! = not active in a repeat; [ ] = another dose, or the depositor's remark. Unless noted, calls follow the shape of the dose curve; as a rule, active = well fitted curve in the direction sought with a large enough effect; inconclusive = small, poorly fitted or top-dose-only effect, or another doubt; inactive = no such curve, though single readings can be large; an effect the other way counts as inactive or inconclusive.

SMILES	PTHR1 ag	DRD3 antagonist	DRD3 agonist	a7 integrin act	MBNL1-CUG inh	CBFb-RUNX1 inh
COc1ccc2c(c1)CC(C(=O)Nc1cc(Cl)ccc1C)CO2 (stereo not drawn)	u	x	68	x	x	x
N#C/C(=C\c1ccc(-c2ccccc2)o1)C(=O)Nn1cnnc1	n	-68.8	n	u	u	n
O=C(CSc1nnc2ccccn12)NNC(=O)c1ccc(Br)cc1	u	n	n	n	n	n
O=C(NCCc1ccccc1)c1ccc(Cl)c([N+](=O)[O-])c1	n	n	n	n[7.66 µM]	u	n
Cn1c(CNC2CCCCC2)c(C#N)c2ccccc21	n	-77	n	n	n	n
Cc1ccc2nc(CSc3nnc(NC(=O)COc4ccccc4F)s3)cc(=O)n2c1	n	x	58	x	x	x
Cc1ccc2nc(-c3ccc(NC(=O)COc4ccc(Cl)c(C)c4)cc3)sc2c1	n	x	61	x	x	x
N#Cc1cc2ccccc2nc1SCc1cccnc1	n	-83	n	n	n	n
CCCSc1cc(NCCOC(C)=O)c([N+](=O)[O-])c2nonc12	n	n	n	n	u	n
CC(CNC1CCCCC1)OC(=O)c1ccccc1 (stereo not drawn)	n	-100	n	x	x	x
COc1ccc([C@@H]2[C@@H](O)[C@H](O)[C@@H](C)N2C)cc1OC	x	x	x	x	x	n
Cc1occc1-c1nnc(SCC(=O)Nc2nc3ccccc3s2)o1	n	-103	n	n	n	n
COc1cc(C(=O)NCCc2csc(-c3ccc(Cl)cc3)n2)cc(OC)c1OC	n	x	41	x	x	x
Clc1nccnc1N/N=C/c1ccc(Br)cc1	n	n	n	n	u	x
Cc1cc(S(=O)(=O)c2ccc(Cl)cc2)nc(S(=O)(=O)c2ccc(Cl)cc2)c1C#N	n	-77	n	n	x	x
Cc1c(C=O)c(=O)n(-c2ccccc2)n1-c1ccccc1	n	n	n	n	n	n
CCCc1cc(=O)[nH]c(SCc2nc3ccccc3s2)n1	n	n	42.9	n	n	n
COc1cc(OC)cc(-c2c(C#Cc3ccsc3)c3cc(-c4cc(OC)c(OC)c(OC)c4)ccc3n2C)c1	n	n	n	n	x	x
CCOC(OCC)P(=O)(O)CCCNCc1ccc(Cl)c(Cl)c1	x	x	x	x	x	n
Nc1c(C(=O)Nc2ccccc2Cl)nnn1Cc1cccc(Cl)c1	n	x	n	x	x	x
CCOC(=O)N1CCN(C(=O)C[C@@H]2C[C@@]3(C(=O)OC)CCCCC=C3N(Cc3cccc4ccccc34)C2=O)CC1	n	n	n	x	x	x
CS(=O)(=O)c1ccc(Sc2nc3ccccc3s2)c([N+](=O)[O-])c1	n	n	n	n	u	n
Cc1ccc(NC(=O)C2(C)CCN2CCc2ccccc2)cc1 (stereo not drawn)	n	n	n	x	x	x
COc1ccc(NC(=O)CC(C)S(=O)(=O)c2cc3c(cc2C)NC(=O)CO3)cc1OC (stereo not drawn)	n	x	n	x	x	x
CC(=O)c1cccc(NC(=O)CSCc2ccccc2)c1	n	-79	n	n	n	n
SMILES	PTHR1 ag	DRD3 antagonist	DRD3 agonist	a7 integrin act	MBNL1-CUG inh	CBFb-RUNX1 inh
CC(=O)c1ccc(OCc2cc(C(=O)N3CCN(C4CCCC4)C(=O)C3)no2)cc1	n	n	n	n	x	x
O=C(CCN1CCN(c2ccccc2)CC1)Nc1cccc(Br)c1	n	-72.5	n	n	n	n
O=C(O)c1ccccc1N=Nc1ccc(O)cc1	n	-71	n	x	x	x
CCCCN1CCc2c([nH]c3ccccc23)C1=O	n	n	n	n	n	n
CCCCCCC(=O)O	n	n	n	n	x	n
CCCOC(=O)NC(CC)COC(=O)Nc1cc(C)ccc1C (stereo not drawn)	n	-87	n	n	n	n
CCCNC(=O)C1(C)CCN(Cc2ccc3ccccc3c2Br)C1 (stereo not drawn)	n	-51	n	x	x	x
Cc1ccc(NC(=O)Cn2c(=O)n(-c3ccc(C)cc3)c(=O)c3c2cnn3C)cc1	n	x	n	x	x	x
COc1ccc(CN2CCN(c3ccc(F)cc3)CC2)c(OC)c1OC	n	n	n	n	n	n
Cc1ccccc1NC(=O)/C=C/c1ccc([N+](=O)[O-])s1	n	-50.7	n	n	u	n
Cc1ccc(OCC(=O)Nc2ccc3c(c2)nc(CCN2CCC(C)CC2)n3C)cc1	n	-54	n	n	n	x
Cc1cccc2cc(C#N)c(N3CCN(C)CC3)nc12	n	-72	n	n	n	n
CCCCNC(=O)COC(=O)c1c2c(nc3ccccc13)/C(=C\c1cccs1)CC2	n	n	34.1	n	x	x
CCCCNc1cc(F)nc(N)n1	n	n	n	n	n	n
Cc1ccc(OCCOCCN2CCCCC2)c([N+](=O)[O-])c1	n	n	n	n	n	n
CN1CCCC1CCOC(C)(c1ccccc1)c1ccc(Cl)cc1 (stereo not drawn)	n	-101.4	x	x	x	n
O[Si](CCCN1CCCCC1)(c1ccc(F)cc1)C1CCCCC1 (stereo not drawn)	n	-110	n	x	x	n
O=[N+]([O-])c1cccc(COc2ccccc2CN2CCCC2)c1	n	n	n	n	x	x
C=C[C@@]1(C)CC(=O)[C@]2(O)[C@@]3(C)[C@@H](O)CCC(C)(C)[C@@H]3[C@H](O)[C@H](OC(C)=O)[C@@]2(C)O1	u	n	35.7!	x	x	x
Cn1cnc2c(=O)sc3ccccc3c21	n	n	n	u	x	x
O=S(=O)(c1ccccc1)c1nc(-c2ccccc2F)oc1N1CCOCC1	n	x	n	x	x	x
Cc1ccc(S(=O)(=O)N2CCN(C(=O)CN3CCCSc4ccccc43)CC2)cc1	n	-55	n	n	x	x
Cc1ccc2nc(-c3ccccn3)c(N)n2c1	n	n	n	x	x	x
CC1CN(CCCCSc2ccccc2)CC(C)O1 (stereo not drawn)	n	n	n	n	n	x
OCCN1CCN(C(=S)c2ccc(Cl)cc2)CC1	n	n	n	n	n	n
